According to PubChem BioAssay (NCI):
Compounds without any hit were thinned out: in the full panel of roughly 79,000, 15% have a hit. The source made the active and inactive calls. Rule as the data show it: active = growth inhibition above about 70%; inactive = the rest.

Key:
[1] = NCI Yeast Anticancer Drug Screen. Data for the rad52 strain (AID 147);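 also: 0% = growth of vehicle-treated control cultures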; details: S. cerevisiae rad52 mutant growth inhibition, stronger effect = higher value
In short: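 Genetically altered yeast (DNA damage repair defect) treated with compound; inhibition calculated relative to vehicle.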

[2] = NCI Yeast Anticancer Drug Screen. Data for the wt1 strain (AID 149);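 also: 0% = growth of vehicle-treated wt1 cultures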; details: S. cerevisiae wt1 strain (SPY 50644) growth inhibition, stronger effect = higher value
In short: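 Each compound is tested on wt1 yeast and the loss of growth versus vehicle gives the inhibition value.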

[3] = NCI Yeast Anticancer Drug Screen. Data for the rad50EPP+ strain (AID 151);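 also: 0% = growth of vehicle-treated control cultures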; details: S. cerevisiae rad50 mutant strain, stronger effect = higher value
In short: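 Strain rad50EPP+; compound exposure; % growth inhibition vs vehicle.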

[4] = NCI Yeast Anticancer Drug Screen. Data for the mgt1 strain (AID 153); details: S. cerevisiae mgt1 mutant growth inhibition, stronger effect = higher value
In short: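 Read-out: yeast growth inhibition vs vehicle control. Strain mgt1, drawn from a panel altered in DNA damage repair or cell cycle control.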

[5] = NCI Yeast Anticancer Drug Screen. Data for the rad50 strain (AID 155);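 also: 0% = growth of vehicle-only cultures of the same strain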; details: S. cerevisiae rad50 strain growth inhibition, stronger effect = higher value
In short: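 Vehicle-treated cultures provide the reference for the growth inhibition reported for compound-exposed, repair-deficient yeast.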

[6] = NCI Yeast Anticancer Drug Screen. Data for the mec2-1 strain (AID 157); details: S. cerevisiae mec2-1 strain, stronger effect = higher value
In short: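 Cells of the genetically defined mec2-1 yeast strain are incubated with test compound. Inhibition of growth is calculated against vehicle-treated controls.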

[7] = NCI Yeast Anticancer Drug Screen. Data for the rad14 strain (AID 159);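 also: 0% = growth of vehicle-treated control cultures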; details: S. cerevisiae rad14 strain growth inhibition, stronger effect = higher value
In short: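 Inhibition of growth is reported for a repair-deficient yeast mutant following compound treatment, calculated relative to cultures that received vehicle.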

[8] = NCI Yeast Anticancer Drug Screen. Data for the sgs1 mgt1 strain (AID 161);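 also: 0% = growth of cultures given vehicle only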; details: S. cerevisiae sgs1 mgt1 strain, stronger effect = higher value
In short: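 Mutant yeast exposed to compound; growth scored against vehicle-only wells.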

[9] = NCI Yeast Anticancer Drug Screen. Data for the CLN2oe strain (AID 163);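 also: 0% = growth of vehicle-only control cultures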; details: S. cerevisiae CLN2oe strain, stronger effect = higher value
In short: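 Strain altered in cell-cycle control, incubated with compound; growth compared to solvent-treated controls.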

[10] = NCI Yeast Anticancer Drug Screen. Data for the cln2 rad14 strain (AID 165);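 also: 0% = growth equal to vehicle treated cultures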; details: S. cerevisiae cln2 rad14 strain, stronger effect = higher value
In short: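 The screen exposed genetically defined yeast (cln2 rad14) to test compounds and scored growth inhibition relative to vehicle-treated controls.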

[11] = NCI Yeast Anticancer Drug Screen. Data for the bub3 strain (AID 167); details: S. cerevisiae bub3 mutant strain, stronger effect = higher value
In short: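 Mutant yeast screening strain plus compound; vehicle-treated cultures serve as the 0% inhibition reference.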

[12] = NCI Yeast Anticancer Drug Screen. Data for the wt2 strain (AID 169); details: S. cerevisiae wt2 strain growth inhibition, stronger effect = higher value
In short: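 Steps: yeast strain treated with compound; growth recorded; inhibition calculated relative to cultures given vehicle alone.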

[13] = NCI Yeast Anticancer Drug Screen. Data for the mlh1 strain (AID 171);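 also: 0% = growth of vehicle-treated control cultures of the same strain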; details: S. cerevisiae mlh1 strain growth inhibition, stronger effect = higher value
In short: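 Yeast screen: mutant strain plus compound, growth scored against vehicle control wells.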

[14] = NCI Yeast Anticancer Drug Screen. Data for the sgs1 strain (AID 173);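 also: 0% = growth of vehicle-only control cultures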; details: S. cerevisiae sgs1 mutant, stronger effect = higher value
In short: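 Inhibition of yeast growth served as the measure. The mutant strain was treated with each compound, and growth was normalised to cultures receiving vehicle alone.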

[15] = NCI Yeast Anticancer Drug Screen. Data for the mlh1 rad18 strain (AID 175); details: S. cerevisiae mlh1 rad18 strain growth inhibition, stronger effect = higher value
In short: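 Compound-treated yeast growth, normalised to vehicle controls. Strain bears defined DNA repair mutations.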

[16] = NCI Yeast Anticancer Drug Screen. Data for the rad18 strain (AID 177); details: S. cerevisiae rad18 mutant growth inhibition, stronger effect = higher value
In short: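 Inhibition values reflect reduced yeast growth compared with vehicle-treated controls, using a strain engineered with a DNA damage repair defect.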

[17] = at 5.0 µM (retest, dose inferred, filed as 0.5)
[18] = at 50.0 µM (retest, dose inferred, filed as 5.0)

Measured: growth inhibition

N#CNC(N)=Nc1cc2ccccc2c2ccccc12
inactive: [1]; at 1.2 µM 34% | [1]; at 3.7 µM 60% | [2]; at 1.2 µM 3% | [2]; at 3.7 µM 25% | [2]; at 11.0 µM 61% | [3]; at 1.2 µM 8% | [3]; at 3.7 µM 16% | [3]; at 11.0 µM 61% | [4]; at 1.2 µM 27% | [4]; at 3.7 µM 40% | [5]; at 1.2 µM 45% | [5]; at 3.7 µM 69% | [5]; [17] 60% | [6]; at 1.2 µM 24% | [6]; at 3.7 µM 32% | [6]; [17] 48% | [6]; at 11.0 µM 58% | [6]; at 50.0 µM 67.1% | [7]; at 1.2 µM 36% | [7]; at 3.7 µM 53% | [8]; [17] 57% | [9]; at 1.2 µM 38% | [9]; at 3.7 µM 46% | [9]; at 11.0 µM 68% | [10]; [17] 55% | [11]; at 1.2 µM 34% | [11]; at 3.7 µM 32% | [11]; [17] 40% | [11]; at 11.0 µM 67% | [12]; at 1.2 µM 17% | [12]; at 3.7 µM 12% | [12]; at 11.0 µM 62% | [13]; at 1.2 µM 31% | [13]; at 3.7 µM 50% | [14]; at 1.2 µM 20% | [14]; at 3.7 µM 58% | [15]; [17] 54% | [16]; at 1.2 µM 21% | [16]; at 3.7 µM 34%
active: [1]; at 11.0 µM 88% | [1]; at 33.0 µM 95% | [1]; at 100.0 µM 92% | [2]; at 33.0 µM 87% | [2]; at 100.0 µM 90% | [3]; at 33.0 µM 82% | [3]; at 100.0 µM 79% | [4]; at 11.0 µM 71% | [4]; at 33.0 µM 88% | [4]; at 100.0 µM 92% | [5]; at 11.0 µM 90% | [5]; at 33.0 µM 96% | [5]; [18] 97% | [5]; at 50.0 µM 89.5% | [5]; at 100.0 µM 90% | [6]; at 33.0 µM 78% | [6]; [18] 96% | [6]; at 100.0 µM 82% | [7]; at 11.0 µM 85% | [7]; at 33.0 µM 95% | [7]; at 100.0 µM 93% | [8]; [18] 96% | [8]; at 50.0 µM 78.8% | [9]; at 33.0 µM 83% | [9]; at 100.0 µM 84% | [10]; [18] 90% | [10]; at 50.0 µM 91.3% | [11]; at 33.0 µM 87% | [11]; [18] 96% | [11]; at 50.0 µM 92.2% | [11]; at 100.0 µM 93% | [12]; at 33.0 µM 89% | [12]; at 100.0 µM 89% | [13]; at 11.0 µM 78% | [13]; at 33.0 µM 92% | [13]; at 100.0 µM 91% | [14]; at 11.0 µM 87% | [14]; at 33.0 µM 96% | [14]; at 100.0 µM 96% | [15]; [18] 97% | [15]; at 50.0 µM 85.7% | [16]; at 11.0 µM 78% | [16]; at 33.0 µM 94% | [16]; at 100.0 µM 92%

O=C(O)CCCC1CCCc2c1ccc1ccccc21 (stereo unspecified)
active: [1]; at 33.0 µM 74% | [1]; at 100.0 µM 99% | [2]; at 100.0 µM 99% | [3]; at 100.0 µM 81% | [4]; at 100.0 µM 99% | [5]; [18] 89% | [5]; at 50.0 µM 88% | [5]; at 100.0 µM 99% | [6]; [18] 95% | [6]; at 50.0 µM 83.6% | [6]; at 100.0 µM 99% | [7]; at 100.0 µM 99% | [8]; [18] 86% | [8]; at 50.0 µM 94.3% | [9]; at 33.0 µM 74% | [9]; at 100.0 µM 99% | [10]; [18] 96% | [10]; at 50.0 µM 90.2% | [11]; [18] 85% | [11]; at 50.0 µM 89% | [11]; at 100.0 µM 99% | [12]; at 100.0 µM 99% | [13]; at 100.0 µM 99% | [14]; at 100.0 µM 99% | [15]; [18] 91% | [15]; at 50.0 µM 91.2% | [16]; at 100.0 µM 98%
inactive: [1]; at 1.2 µM -2% | [1]; at 3.7 µM 1% | [1]; at 11.0 µM 11% | [2]; at 1.2 µM -3% | [2]; at 3.7 µM 2% | [2]; at 11.0 µM 2% | [2]; at 33.0 µM 38% | [3]; at 1.2 µM 3% | [3]; at 3.7 µM 8% | [3]; at 11.0 µM 29% | [3]; at 33.0 µM 59% | [4]; at 1.2 µM -4% | [4]; at 3.7 µM -3% | [4]; at 11.0 µM 4% | [4]; at 33.0 µM 59% | [5]; at 1.2 µM -2% | [5]; at 3.7 µM 0% | [5]; [17] 6% | [5]; at 11.0 µM 8% | [5]; at 33.0 µM 58% | [6]; at 1.2 µM -2% | [6]; at 3.7 µM -4% | [6]; [17] 10% | [6]; at 11.0 µM 4% | [6]; at 33.0 µM 47% | [7]; at 1.2 µM 3% | [7]; at 3.7 µM 7% | [7]; at 11.0 µM 13% | [7]; at 33.0 µM 51% | [8]; [17] 13% | [9]; at 1.2 µM 1% | [9]; at 3.7 µM -4% | [9]; at 11.0 µM 13% | [10]; [17] 5% | [11]; at 1.2 µM -4% | [11]; at 3.7 µM -6% | [11]; [17] 2% | [11]; at 11.0 µM 6% | [11]; at 33.0 µM 61% | [12]; at 1.2 µM -1% | [12]; at 3.7 µM 1% | [12]; at 11.0 µM 7% | [12]; at 33.0 µM 57% | [13]; at 1.2 µM -3% | [13]; at 3.7 µM -1% | [13]; at 11.0 µM 4% | [13]; at 33.0 µM 60% | [14]; at 1.2 µM -1% | [14]; at 3.7 µM -2% | [14]; at 11.0 µM 6% | [14]; at 33.0 µM 64% | [15]; [17] 4% | [16]; at 1.2 µM -2% | [16]; at 3.7 µM -2% | [16]; at 11.0 µM 2% | [16]; at 33.0 µM 58%
